Test results published in PubChem BioAssay AID1159580 (chemical genetic matrix, 2015).
The campaign covered roughly 5,500 compounds. About 2,000 (36%) were called active. Another 18% or so got no clear call; they are omitted. Cut-off read from the data, not from the text of the source: active = normalized growth mostly below about 0.91 (no sharp cut-off); inconclusive = no clear call, values can overlap the other calls; inactive = mostly above about 0.92. This is one part of the list.

Assay: chemical genetic growth profiling, strain panel (AID 1159580);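 note: tested at 20 µM; growth read once vehicle control cultures reached saturation at 30 °C; 1 = growth at the plate median or of vehicle wells; lower values mean less growth of the strain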
Settings: S. cerevisiae deletion strains, growth OD

Measured: normalized growth

Nc1ccc(CCN2CCN(c3cccc(C(F)(F)F)c3)CC2)cc1
active: locus YGR229C, strain SMI1, hits give low values 0.501
inactive: locus YAL040C, strain CLN3, hits give low values 1.05 | locus YCL061C, strain MRC1 (second series), hits give low values 0.973 | locus YDR363W, strain ESC2, hits give low values 0.894 | locus YER002W, strain NOP16, hits give low values 1.03 | locus YMR307W, strain GAS1, hits give low values 1.02 | locus YNL175C, strain NOP13, hits give low values 1.02 | locus YNL197C, strain WHI3, hits give low values 1 | locus YNL224C, strain SQS1, hits give low values 1.01 | locus YOR083W, strain WHI5 (second series), hits give low values 1.02
